# Assay results reported in PubChem BioAssay (NCATS).
# Records with an inconclusive call do not appear. Entries that show only a call come without a potency. Active and inactive are the calls of the source. Unless noted, calls come from the whole dose curve; as a rule, active = well fitted curve in the direction sought with a large enough effect; inconclusive = small, poorly fitted or top-dose-only effect, or another doubt; inactive = no such curve, though single readings can be large; an effect the other way counts as inactive or inconclusive.
# How the values were obtained:
# [1] = qHTS Validation Assay to Find Inhibitors of Chronic Active B-Cell Receptor Signaling (AID 485345; active = well fitted curve in the direction sought with a large enough effect in the main read-out, with a control signal flat, not every such curve was filed as active)
# Method in brief: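 TMD8 ABC-DLBCL cells stably carrying doxycycline-inducible IkappaBalpha–green luciferase fusion plus unfused red luciferase; compounds 46 uM to 3 nM, 4 h at 37C with doxycycline. Corrected green/red luminescence ratio normalized to 10 uM MG-132 and basal cell wells; curves fitted.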
# [2] = target: Beta-2 adrenergic receptor (Homo sapiens) (UniProt P07550); assay: qHTS validation assay of beta-arrestin-biased ligands of beta2-adrenergic receptor (AID 485366)
# Method in brief: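 Screening used a titration range of up to 46 microM in a beta-arrestin recruitment Tango luciferase assay. Cells in 1% FBS medium were treated 18 hr at 37 degrees C, and luminescence was normalized to %Activity.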
# [3] = Quantitative high throughput screen for delayed death inhibitors of the malarial parasite plastid, 96 hour incubation (AID 488745);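 note: luciferase-expressing P. falciparum in erythrocytes at 2% hematocrit and 0.1% parasitemia; series mostly up to about 29 µM; nearly all actives have a fitted effect of over 70% in size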
# Method in brief: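 Luciferase-expressing P. falciparum, infected RBCs 2% Hct/0.1% parasitemia (final); 96 h cpd exposure, 37 C, 5% CO2; RPMI 1640 + 0.5% Albumax, bicarbonate, gentamycin. Readout: luminescence loss = growth inhibition.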
# [4] = Quantitative high throughput screen for delayed death inhibitors of the malarial parasite plastid, 48 hour incubation (AID 488752); note: nearly all actives have a fitted effect of over 65% in size; note: potency is the fitted concentration of half-maximal effect
# Method in brief: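 Luciferase-expressing P. falciparum in RBCs, 2% Hct, 0.1% parasitemia final; RPMI 1640 + 0.5% Albumax; 48 h, 37 C, 5% CO2; luminescence readout, signal drop = growth inhibition.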
# [5] = target: Thioredoxin reductase 1, cytoplasmic (Rattus norvegicus) (UniProt O89049); assay: qHTS Assay for Substrates of Mammalian Selenoprotein Thioredoxin Reductase 1 (TrxR1) (AID 488772);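 note: series mostly up to about 57 µM; a drop in NADPH fluorescence below the no-compound background marks a TrxR1 substrate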
# Method in brief: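 In this dual-purpose format, potential substrates are identified from the first fluorescence read after selenite addition, not from the 8-minute delta. Rat enzyme is preincubated with NADPH and then with compound at ~22 deg C.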
# [6] = target: Thioredoxin reductase 1, cytoplasmic (Rattus norvegicus) (UniProt O89049); assay: qHTS Assay for Inhibitors of Mammalian Selenoprotein Thioredoxin Reductase 1 (TrxR1) (AID 488773); conditions: Potency: inhibition; note: nearly all actives have a fitted effect of over 40% in size; note: potency is the fitted concentration of half-maximal effect
# Method in brief: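 Inhibition is scored from the loss of NADPH fluorescence between first and last reads of an 8-min kinetic run. Selenite (400 uM) was the substrate, added after 15 min compound preincubation at room temperature.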
# [7] = target: Flap endonuclease 1 (Homo sapiens) (UniProt P39748); assay: qHTS Validation Assay for the Inhibitors of Human Flap endonuclease 1 (FEN1) (AID 488816)
# Method in brief: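 Enzyme reagent 10 nM; cpds pinned; 15 min RT preinc.; substrate 50 nM final; reads t=0 and 15 min; no-enzyme buffer wells as neg. control; normalized data, 4-parameter Hill fit.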
# [8] = target: Chromobox protein homolog 1 (Homo sapiens) (UniProt P83916); assay: qHTS Validation Assay for Inhibitors of HP1-beta Chromodomain Interactions with Methylated Histone Tails (AID 488953);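 note: loss of AlphaScreen luminescence from HP1-beta binding biotinylated H3K9me3 peptide; series mostly up to about 110 µM; nearly all actives have a fitted effect of over 50% in size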
# Method in brief: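 AlphaScreen proximity readout: streptavidin donor and Ni-chelate acceptor beads, 10 ug/mL final, 30 min dark, RT. Complex of 50 nM HP1-beta and 50 nM b-H3(1-18)K9me3 formed 30 min, then compound-treated 30 min; PBS pH 7.4/0.01% Tween-20.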
# [9] = target: ATP-dependent 6-phosphofructokinase (Trypanosoma brucei brucei) (UniProt O15648); assay: qHTS Validation Assay to Find Inhibitors of T. brucei phosphofructokinase (AID 485368)
# Description: NIH Molecular Libraries Probe Production Network [MLPCN]
# NIH Chemical Genomics Center [NCGC]
# PI Name: Malcolm Walkinshaw, University of Edinburgh
# Various species of the protozoan family Trypanosomatidae are responsible for a range of serious human diseases in tropical and subtropical areas of the world. […] Many of the disorders caused by trypanosomatids are fatal if left untreated, but most currently used drugs are inefficient and toxic.
# Oxidative metabolism involving the mitochondrial tricarboxylic acid cycle and oxidative phosphorylation are repressed in these parasites, and recent RNA interference (RNAi) experiments have shown that even partial depletion of certain individual glycolytic enzymes can lead to the death of cultured parasites. One such glycolytic enzyme, phosphofructokinase (PFK), catalyzes the formation of fructose-1,6-bisphosphate (F1,6BP) and ADP from fructose-6-phosphate (F6P) and ATP, and in many metabolic circumstances makes an important contribution to the control of flux through the glycolytic pathway. As a specific glycolytic target, PFK is particularly attractive as it catalyzes the first irreversible step in glycolysis, and structural and kinetic studies have shown very substantial and essential differences from corresponding host enzymes, allowing for the discovery of parasite-selective inhibitors.
# The goal of this screen is to find small-molecule inhibitors of T. brucei PFK using a biochemical assay that measures PFK activity as a function of ADP production. A luminescence-based assay for T. brucei PFK activity has been developed which uses luciferase to detect production of ADP. Traditional luciferase-based nucleotide detection reagents rely on ATP production as a direct substrate for the luciferase reaction; however, PFK catalyzes the transfer of a phosphate from ATP to F6P, resulting in the net depletion of ATP. To directly measure the ADP product of the PFK reaction, we used the ADP-Glo detection kit (Promega), which utilizes two separate reactions to 1) deplete all remaining uncatalyzed ATP and 2) convert all remaining ADP to ATP, which is then detected through a traditional luciferase-coupled reaction. Compounds were screened as a concentration-titration series that ranged from 57 uM to 0.7 nM.
# NCGC Assay Protocol Summary:
# Substrate buffer was dispensed into white, solid 1536-well plates at 3uL/well in 0.1M triethanolamine (TEA) buffer, pH 8.0, containing final concentrations of 5 mM MgCl2, 0.01% Tween20, 0.5 mM fructose-6-phosphate (F6P) and 0.1mM ATP. Then, 23 nL of compounds or DMSO were delivered to each well using a pin tool. […] The luminescent detection reagent, ADP-Glo (Promega), was then added in two steps: the first reagent, ADP-Glo (which converts remaining uncatalyzed ATP), was added at 2.5uL/well and incubated for ten minutes at room temperature, and the second component, Kinase Detection reagent (which converts ADP to ATP as a substrate for luciferase-based luminescence), was added immediately after at 5uL/well, followed by one final ten minute room temperature incubation. The plates were measured on a ViewLux plate reader for luminescent signal using a clear filter with a one second exposure. The %Activity was determined from the corrected luminescence values. […]
# Concentration-response curves were fitted to the signals arising from the resulting luminescence. […]
# [10] = target: M-phase phosphoprotein 8 (Homo sapiens) (UniProt Q99549); assay: qHTS Validation Assay for Inhibitors for MPP8 Chromodomain Interactions with Methylated Histone Tails (AID 488949);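 note: 50 nM MPP8 with 50 nM peptide preformed then compounds added for 30 min; AlphaScreen signal from MPP8 chromodomain bound to biotinylated H3K9me3 peptide; top concentration of the series differs between compounds; nearly all actives have a fitted effect of over 55% in size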
# Method in brief: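 Chemiluminescent proximity assay: histidine-tag capture via nickel acceptor beads, biotin peptide via streptavidin donor beads. Protein and peptide each at 50 nM, pH 7.4, with 30 min incubations at room temperature for complex formation, compound exposure and bead binding.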
# Sequence of Beta-2 adrenergic receptor (Homo sapiens) (P07550 whole entry, looked up): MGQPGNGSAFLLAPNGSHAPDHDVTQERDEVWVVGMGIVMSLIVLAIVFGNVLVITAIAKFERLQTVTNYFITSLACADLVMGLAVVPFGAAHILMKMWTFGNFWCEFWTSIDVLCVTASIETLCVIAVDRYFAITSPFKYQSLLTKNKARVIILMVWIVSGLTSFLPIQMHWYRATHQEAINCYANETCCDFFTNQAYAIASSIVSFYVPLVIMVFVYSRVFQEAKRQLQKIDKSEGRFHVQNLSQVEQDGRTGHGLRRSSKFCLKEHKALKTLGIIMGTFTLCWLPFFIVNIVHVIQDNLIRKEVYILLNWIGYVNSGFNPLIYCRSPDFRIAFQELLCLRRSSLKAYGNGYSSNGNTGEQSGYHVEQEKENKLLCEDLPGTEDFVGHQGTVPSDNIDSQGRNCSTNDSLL
# Sequence of Chromobox protein homolog 1 (Homo sapiens) (P83916 whole entry, looked up): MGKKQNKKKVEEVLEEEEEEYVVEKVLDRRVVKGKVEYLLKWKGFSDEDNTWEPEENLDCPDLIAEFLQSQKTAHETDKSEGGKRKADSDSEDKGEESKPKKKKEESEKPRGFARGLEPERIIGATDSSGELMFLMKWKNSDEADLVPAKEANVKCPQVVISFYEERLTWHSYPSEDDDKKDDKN
# Sequence of Thioredoxin reductase 1, cytoplasmic (Rattus norvegicus) (O89049 whole entry, looked up): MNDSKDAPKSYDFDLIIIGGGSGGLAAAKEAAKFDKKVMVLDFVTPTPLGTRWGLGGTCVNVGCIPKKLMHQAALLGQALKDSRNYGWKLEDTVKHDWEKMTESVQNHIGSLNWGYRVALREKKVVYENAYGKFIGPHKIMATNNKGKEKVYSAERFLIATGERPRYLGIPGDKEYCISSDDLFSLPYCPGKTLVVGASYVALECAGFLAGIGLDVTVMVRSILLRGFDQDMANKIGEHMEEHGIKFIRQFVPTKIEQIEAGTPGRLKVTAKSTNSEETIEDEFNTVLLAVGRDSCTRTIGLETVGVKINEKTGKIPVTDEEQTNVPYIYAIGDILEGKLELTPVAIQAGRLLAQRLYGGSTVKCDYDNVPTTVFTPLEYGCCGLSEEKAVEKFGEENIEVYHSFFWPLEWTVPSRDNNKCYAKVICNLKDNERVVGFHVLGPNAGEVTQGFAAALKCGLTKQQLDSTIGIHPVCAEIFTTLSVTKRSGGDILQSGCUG
# Sequence of Flap endonuclease 1 (Homo sapiens) (P39748 whole entry, looked up): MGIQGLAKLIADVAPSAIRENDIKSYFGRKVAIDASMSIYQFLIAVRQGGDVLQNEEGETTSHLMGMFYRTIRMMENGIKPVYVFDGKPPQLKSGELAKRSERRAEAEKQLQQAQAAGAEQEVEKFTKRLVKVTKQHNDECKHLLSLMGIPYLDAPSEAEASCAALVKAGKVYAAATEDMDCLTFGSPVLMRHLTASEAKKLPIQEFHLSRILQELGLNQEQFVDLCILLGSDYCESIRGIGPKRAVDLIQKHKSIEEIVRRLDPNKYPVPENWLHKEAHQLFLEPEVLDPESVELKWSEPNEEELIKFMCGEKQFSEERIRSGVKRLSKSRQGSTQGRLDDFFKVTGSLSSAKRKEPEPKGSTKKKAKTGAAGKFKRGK
# Sequence of M-phase phosphoprotein 8 (Homo sapiens) (Q99549 whole entry, looked up): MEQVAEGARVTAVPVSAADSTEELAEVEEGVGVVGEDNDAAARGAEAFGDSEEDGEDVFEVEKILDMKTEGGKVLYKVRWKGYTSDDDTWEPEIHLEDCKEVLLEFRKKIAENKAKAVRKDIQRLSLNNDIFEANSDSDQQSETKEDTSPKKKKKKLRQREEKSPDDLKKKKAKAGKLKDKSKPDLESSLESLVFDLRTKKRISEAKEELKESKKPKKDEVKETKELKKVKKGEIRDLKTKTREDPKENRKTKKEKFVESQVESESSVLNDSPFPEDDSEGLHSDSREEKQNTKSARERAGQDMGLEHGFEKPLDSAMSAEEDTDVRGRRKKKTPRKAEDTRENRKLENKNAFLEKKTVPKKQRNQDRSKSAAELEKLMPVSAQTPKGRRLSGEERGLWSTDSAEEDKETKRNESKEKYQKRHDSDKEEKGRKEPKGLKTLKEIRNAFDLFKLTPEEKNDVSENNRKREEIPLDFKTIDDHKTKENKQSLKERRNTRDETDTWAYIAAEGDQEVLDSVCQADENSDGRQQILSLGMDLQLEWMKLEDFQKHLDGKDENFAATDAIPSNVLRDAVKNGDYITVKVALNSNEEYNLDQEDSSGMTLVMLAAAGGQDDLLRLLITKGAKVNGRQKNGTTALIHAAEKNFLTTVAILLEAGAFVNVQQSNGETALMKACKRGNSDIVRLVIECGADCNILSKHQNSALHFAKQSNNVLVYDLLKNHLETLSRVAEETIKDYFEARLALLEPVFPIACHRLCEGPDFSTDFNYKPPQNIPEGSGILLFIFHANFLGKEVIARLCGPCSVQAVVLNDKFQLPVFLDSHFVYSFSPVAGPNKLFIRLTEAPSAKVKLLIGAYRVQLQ
# Sequence of ATP-dependent 6-phosphofructokinase (Trypanosoma brucei brucei) (O15648 whole entry, looked up): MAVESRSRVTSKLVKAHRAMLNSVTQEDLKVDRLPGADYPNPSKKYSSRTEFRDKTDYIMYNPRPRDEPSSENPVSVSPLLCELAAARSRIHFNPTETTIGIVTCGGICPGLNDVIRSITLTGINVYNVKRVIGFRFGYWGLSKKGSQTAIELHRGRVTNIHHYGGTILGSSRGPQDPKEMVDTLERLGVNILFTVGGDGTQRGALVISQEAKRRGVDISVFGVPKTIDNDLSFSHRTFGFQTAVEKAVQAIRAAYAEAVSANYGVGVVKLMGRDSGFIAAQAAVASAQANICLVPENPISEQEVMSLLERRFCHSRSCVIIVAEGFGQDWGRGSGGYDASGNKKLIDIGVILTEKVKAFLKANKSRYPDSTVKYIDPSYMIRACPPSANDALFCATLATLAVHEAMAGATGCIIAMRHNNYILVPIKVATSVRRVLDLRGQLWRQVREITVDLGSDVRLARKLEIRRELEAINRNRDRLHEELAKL
Structure (SMILES),outcome [1],outcome [2],Potency [3],Potency [4],outcome [5],Potency [6],Potency [7],Potency [8],Potency [9],Potency [10]
CC1=C(C(=O)O)N2C(=O)[C@@H](NC(=O)C(N)c3ccccc3)[C@H]2SC1 (stereo not given in full),inactive,inactive,inactive,inactive,inactive,inactive,inactive,inactive,,
Nc1nc(N)c2nc(CNc3ccc(C(=O)NC(CCC(=O)O)C(=O)O)cc3)cnc2n1 (stereo not given),inactive,inactive,inactive,inactive,,inactive,inactive,,,
CCN(CC)CCn1c(=O)c(Cc2ccc(OC)cc2)nc2ccccc21,,inactive,,,inactive,inactive,,inactive,inactive,inactive
CC(=O)[C@H]1CC[C@H]2[C@@H]3CCC4=CC(=O)CC[C@]4(C)[C@H]3CC[C@]12C,,inactive,,inactive,inactive,inactive,inactive,inactive,inactive,inactive
CCCCS(=N)(=O)CCC(N)C(=O)O (stereo not given),inactive,inactive,inactive,2.08 µM (active),inactive,inactive,inactive,inactive,inactive,inactive
CCN(CC)CC#CCOC(=O)C(O)(c1ccccc1)C1CCCCC1 (stereo not given),inactive,inactive,inactive,,inactive,inactive,inactive,inactive,inactive,inactive
Cc1ccc(S(=O)(=O)N[C@@H](Cc2ccccc2)C(=O)CCl)cc1,,inactive,inactive,inactive,inactive,21.2 µM (active),inactive,inactive,,inactive
COc1cc2nc(N3CCCN(C)CC3)nc(NC3CCN(Cc4ccccc4)CC3)c2cc1OC,,inactive,,,inactive,inactive,,,,inactive
CC1CC2C3CCC4=CC(=O)C=C[C@]4(C)[C@@]3(F)[C@@H](O)C[C@]2(C)[C@@]1(O)C(=O)CO (stereo not given in full),,inactive,,,inactive,inactive,inactive,inactive,,inactive
